# In the library only some 8.3% were active in any assay of this set; here they are far more common.
# RORgamma inh – qHTS for inhibitors of ROR gamma transcriptional activity. Nuclear receptor ROR-gamma (Mus musculus), P51450. Drosophila S2 Gal4-RORgamma UAS-luciferase reporter, 20 h. Potency, µM (top dose mostly 53.6 µM), for inactives: at the top dose activity change, negative = inhibition, hits mostly inhibitors. 310,000 tested, 5.4% active; also: potency is read from the fitted curve at half-maximal effect; % is scaled to controls: 0 for no effect and ±100 for the full control effect; nearly all actives have a fitted effect of over 60% in size
# Target sequence (P51450 whole entry, looked up, the tested form may be a part): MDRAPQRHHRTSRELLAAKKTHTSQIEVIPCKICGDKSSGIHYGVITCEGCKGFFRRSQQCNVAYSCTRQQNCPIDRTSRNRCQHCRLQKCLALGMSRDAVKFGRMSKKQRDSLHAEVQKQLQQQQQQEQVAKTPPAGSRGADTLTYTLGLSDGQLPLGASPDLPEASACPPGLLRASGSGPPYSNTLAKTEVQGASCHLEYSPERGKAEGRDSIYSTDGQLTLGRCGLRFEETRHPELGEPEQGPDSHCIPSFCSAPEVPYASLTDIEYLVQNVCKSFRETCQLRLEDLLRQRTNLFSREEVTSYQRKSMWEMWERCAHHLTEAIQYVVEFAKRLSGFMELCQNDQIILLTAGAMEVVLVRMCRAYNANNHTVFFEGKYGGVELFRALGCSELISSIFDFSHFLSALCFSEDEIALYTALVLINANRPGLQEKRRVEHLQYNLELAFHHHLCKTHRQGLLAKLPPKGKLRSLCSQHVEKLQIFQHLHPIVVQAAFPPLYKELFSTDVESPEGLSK
#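 Luminescence from a UAS-regulated Photinus luciferase reporter in stably transfected Drosophila Schneider cells is measured; decreased signal marks ROR gamma inhibition. Fusion expression is induced by 700 uM copper sulfate for 20 hr.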
# SW480 rereplic – A quantitative high throughput screen for small molecules that induce DNA re-replication in SW480 colon adenocarcinoma cells. Potency, µM (titrated, usually from 46.1 µM), for inactives: at the highest dose re-replication activation, hits mostly activators. 340,000 tested, 1.8% active. AID 624297, 2012. SW480 DNA re-replication, Hoechst DNA content imaging, 48 h; also: potency is read from the fitted curve at half-maximal effect; % of control where 0% means no effect; nearly all actives have a fitted effect of over 55% in size
#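 Quantitative HTS format with DMSO vehicle controls; 48 hr drug incubation at 37 C, then 40 min Hoechst staining and scanning imager measurement at 405 nm excitation.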
# BCR signal inh – qHTS Assay to Find Inhibitors of Chronic Active B-Cell Receptor Signaling | ABC-DLBCL IkBa-CBG/CBR reporter, luminescence ratio, 4 h | Potency, µM (top dose mostly 46.1 µM), for inactives: top-dose activity change, negative = inhibition, usual class: inhibitors | 340,000 tested, 0.05% active | AID 493014, 2011; active = well fitted inhibition curve with a large enough effect in the signal ratio, with a control signal flat, not every such curve was filed as active; inconclusive = small, poorly fitted or top-dose-only effect, or effect the other way, or a change in a side signal; the % refers to the signal ratio;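 also: potency is read from the fitted curve at half-maximal effect; plate controls were basal doxycycline-induced cells for no effect and cells given 10 µM MG132 for full effect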
#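 Compounds up to 46 uM were incubated four hours with TMD8 cells whose green CBG68 luciferase is fused to IkappaBalpha; red CBR luminescence normalised the signal, and concentration-effect curves were fitted to fusion, red and ratio data.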
# VP16 counter – VP16 counterscreen qHTS for inhibitors of ROR gamma transcriptional activity; 310,000 tested, 3.5% active; Drosophila S2 Gal4-VP16 UAS-luciferase, luminescence, 20 h; Potency, µM (series often up to 53.6 µM), without a hit: at the highest dose activity, negative = inhibition, most hits filed as inhibitors;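 also: Gal4-VP16 expression switched on by copper sulfate through the metallothionein promoter; potency is read from the fitted curve at half-maximal effect; % is scaled to controls: 0 for no effect and ±100 for the full control effect; nearly all actives have a fitted effect of over 50% in size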
# Giardia killer – Small Molecules that selectively kill Giardia lamblia: qHTS | Giardia lamblia trophozoite viability | 340,000 tested, 0.15% active | activity change, % at 7.66 µM, hits read low | AID 540267, 2011; in the data active = activity change below about -80%; inconclusive = between about -30% and that limit;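 also: parasites exposed to compound for two days anaerobically before the ATP read; % is scaled to controls: 0 for no effect and ±100 for the full control effect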
#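 Luminescent ATP signal served as the viability read-out, measured 15-30 min after adding ATP detection reagent to trophozoites that had been incubated with compounds for 48 hrs at 37 deg C anaerobically at 100 cells/well.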
# MCF10A rereplic – A quantitative high throughput screen for small molecules that induce DNA re-replication in MCF 10a normal breast cells | Potency, µM (doses to about 46.1 µM), for the others: top-dose activity, positive = re-replication, actives largely listed as activators | 350,000 tested, 2.9% active | MCF 10A DNA re-replication, Hoechst nuclear intensity, 48 h; also: potency is read from the fitted curve at half-maximal effect; % of control where 0% means no effect; nearly all actives have a fitted effect of over 50% in size
# The depositor's hits bear a star; ? = inconclusive; . = not tested or not shown; [ ] = remark or other dose. Unless noted, calls follow the shape of the dose curve; as a rule, active = well fitted curve in the direction sought with a large enough effect; inconclusive = small, poorly fitted or top-dose-only effect, or another doubt; inactive = no such curve, though single readings can be large; an effect the other way counts as inactive or inconclusive.
SMILES,RORgamma inh,SW480 rereplic,BCR signal inh,VP16 counter,Giardia killer,MCF10A rereplic
O=C1COc2ccc(C(=O)COC(=O)c3cc(S(=O)(=O)N4CCOCC4)ccc3F)cc2N1,.,3%,-1%,.,-9,-10%
CCn1cc(Br)c(C(=O)Nc2ccc(C(=O)OC(C)C)cc2)n1,25%,1%,-7%,?,-16,15%
Cc1ccc(N=Cc2c(O)ccc3ccccc23)cc1F,5µM*,?,?,?,-11,?
COc1ccc(NC(=O)CSCc2ccc(C)cc2)cc1,36%,19%,-1%,9%,18,-2%
C[C@H](CN1c2ccccc2Sc2cccnc21)N(C)C,-12%,-4%,.,18%,.,8%
CCN(CC)C(=S)NC(=O)Cc1ccccc1,6.3µM*,5%,1%,?,3,-3%
COc1cccc(N2CCN(C(=O)c3ccc(CS(=O)c4ccccc4Cl)o3)CC2)c1 (centres undefined),-7%,0.52µM*,?,-3%,-20,17%
CC(C(=O)NC1CCCC1)N1CCN(S(=O)(=O)c2ccc(C(C)(C)C)cc2)CC1 (centres undefined),.,3%,2%,.,6,1%
CC(C)C(=O)NC(=S)Nc1ccc(S(=O)(=O)N2CCCC2)cc1,?,1%,1%,?,?,?
Cc1ccsc1C(=O)Nc1nnc(-c2ccco2)o1,0.28µM*,13%,?,?,8,7%
O=C1Cc2ccccc2Sc2cc(OCCCN3CCCCC3)ccc21,8%,23µM*,-11%,-8%,-15,?
Cc1nnc(N=c2ssnc2Cl)o1,.,?,-6%,.,1,?
Cc1cccc(NC(=S)NC(=O)c2cc(-c3ccccc3)nc3ccccc23)c1,2µM*,-8%[9.22 µM],-4%,5.6µM*,-5,-19%
CCCOc1ccc(C(=O)N(Cc2cccs2)C2CCS(=O)(=O)C2)cc1 (centres undefined),42%,?,-2%,?,-7,2%
C=CCn1c(CSc2nc3ccccc3s2)n[nH]c1=S,11%,-7%,?,-24%,-18,2%
Cc1ccc(-n2c(-c3ccccc3)cc(=O)nc2C)cc1,4%,12%,6%,1%,-18,5%
O=C(/C=C/c1ccccc1Cl)NCCCn1ccnc1,7%,0%,1%,-10%,6,?
CC(Oc1ccc(Cl)cc1Cl)C(=O)NCCCn1ccnc1 (centres undefined),-3%,-6%,0%,2%,-10,16µM*
Cc1ccc(C)c(N2C(=O)CC(Cc3ccc(Br)cc3)C2=O)c1 (centres undefined),19%,-3%,0%,-12%,8,14%
O=c1oc2cc(O)ccc2cc1-c1ccccc1,6%,?,?,3%,-23,?
COc1ccccc1C(=O)CC(=O)C(=O)Nc1cccc([N+](=O)[O-])c1C,7.1µM*,3%,-1%,13µM*,-2,23%
CC(=O)N=c1c(C#N)cc2c(=O)n3cccc(C)c3nc2n1CCCOC(C)C,-43%,21µM*,16%,?,-1,?
O=C(CN1C(=O)NC2(CCCCC2)C1=O)Nc1cccc2ncccc12,.,21µM*,-3%,.,30,0%
CC(C(=O)Nc1nc2ccccc2[nH]1)N1C(=O)C2CC=CCC2C1=O (centres undefined),10µM*,-2%[9.22 µM],2%,-6%,-5,-3%
Nc1c(C(=O)C2CC2)sc2nc3c(cc12)CCC3,34%,?,17%,?,8,15µM*
SMILES,RORgamma inh,SW480 rereplic,BCR signal inh,VP16 counter,Giardia killer,MCF10A rereplic
Cc1ccc(S(=O)(=O)N(C)C)cc1NC(=S)NC(C)CCCC(C)C (centres undefined),18µM*,-2%,0%,?,1,?
COc1cc(OC)nc(Oc2ccccc2C=O)n1,.,3%,.,.,-4,16µM*
O=C(NC(=S)Nc1ccccc1N1CCOCC1)c1ccccc1F,13µM*,2%,?,20µM*,-10,16%
CC(=O)NCCCNC(=S)NCCCN(Cc1ccc(Cl)cc1)c1ccc(Br)cn1,.,.,.,.,-3,.
CCCc1ccc2oc(C(=O)NCCN3CCCC(O)C3)c(C)c2c1 (centres undefined),.,23µM*,-10%,.,-3,?
O=C(COC(=O)c1cc(NS(=O)(=O)c2cccs2)ccc1O)Nc1ccc(F)c(F)c1F,33%,-3%,?,-8%,3,0%
COC(=O)C/C=C/[C@@H](C)[C@H](O)c1ccccc1Br,-19%,.,.,3%,.,.
O=C(CSC1=NNC(c2ccccn2)S1)Nc1ccc(C(F)(F)F)cc1 (centres undefined),3.2µM*,?,-17%,5µM*,25,?
COc1ccc(-n2c(SCC(=O)Nc3cc(C)on3)nc3c(c2=O)SCC3)cc1,18%,-14%,-9%,-2%,37,0%
CN1CCN(C2=Cc3ccccc3Sc3cc(F)c(Cl)cc32)CC1,?,1%,-14%,?,3,?
CCOC(=O)c1ccc(S(=O)(=O)N2CC(=O)Nc3ccccc32)cc1,8%,15µM*,2%,-18%,9,?
CC(C)C(=O)Nc1nnc(Cc2c[nH]c3ccccc23)s1,24%,?,7%,26%,45,8.2µM*
Cc1cc(C)cc(NC(=O)Cn2nnc(C(=O)NCc3ccc(F)cc3)c2N)c1,0%,29µM*,-4%,-2%,16,?
COc1cccc(NC(=O)/C=C/c2ccc([N+](=O)[O-])cc2)c1,1%,-119%,?,7%,-5,27%
O=C(c1ccncc1)N1CCC2(CCCN(Cc3ccccc3)C2)CC1,-8%,.,.,4%,.,.
Cc1ccc(C(=O)N/N=C/c2ccc(-c3cccc(C(F)(F)F)c3)o2)cn1,3.5µM*,7.3µM*,?,10µM*,-2,9.2µM*

# Screening results: PubChem BioAssay, National Center for Advancing Translational Sciences (NCATS)
